# From PubChem BioAssay AID590 (National Center for Advancing Translational Sciences (NCATS), 2007)
# About 6,500 (11%) of roughly 59,000 compounds were called active. Roughly 15% stayed inconclusive and do not appear here. No stated cut-off is given here; in the data, active means max dye-equivalent concentration above about 10 nM; inconclusive means mostly about 1.1 nM to 9.6 nM; inactive means weaker than that. What follows is part of a selection rich in actives, with near analogues and random picks from the rest.
# Assay: qHTS Assay for Spectroscopic Profiling in A350 Spectral Region
# Conditions: Compound autofluorescence, 340/450 nm, Alexa 350 dye-equivalents; stronger effect = higher value
row,SMILES,max dye-equivalent concentration
1,O=C(c1cnccn1)N1CCC2(CCCN(Cc3ccccc3)C2)CC1,inactive
2,CCCCOc1ccc(Cl)cc1CSc1nncn1N,inactive
3,COc1ccc2[nH]c3ccc(OC)cc3c2c1,150 nM (active)
4,CCc1ccc(NC(=O)CSc2nc3ccccc3c(=O)n2CCN2CCOCC2)cc1,inactive
5,C=CCn1c(SCn2nnc3ccccc3c2=O)nnc1-c1ccc(Cl)cc1,inactive
6,O=C(O)c1cccc(S(=O)(=O)NCCO)c1,inactive
7,COc1ccc(-c2c3c(=O)n(C)c(=O)n(C)c3cn2-c2cccc(OC)c2)cc1,14 nM (active)
8,S=c1[nH]nc(SCc2ccccc2Cl)c2[nH]cnc12,inactive
9,Cc1ccnc(N2CCN(C(=O)CSc3nc4ccccc4nc3N3CCCCC3)CC2)c1,28 nM (active)
10,CC1CN(C(=O)CN2C(=O)NC(C)(c3ccccc3)C2=O)CC(C)O1 (stereo not given),inactive
11,C=CCn1c2ccccc2c2nnc(SC(CC)C(=O)Nc3nc(C)c(C(=O)OCC)s3)nc21 (stereo not given),56 nM (active)
12,Fc1ccc2nc(-c3ccccc3)nc(SCc3nnc(-c4ccccc4)o3)c2c1,38 nM (active)
13,CC(=O)Oc1cccc(N2C(=O)CC(Nc3ccc(N4CCOCC4)cc3)C2=O)c1 (stereo not given),inactive
14,O=C(Cn1c(=S)nc2ccccn21)N1CCc2ccccc2C1,inactive
15,CCOc1ccc(NC(=O)N2CCN(CC)CC2)cc1,inactive
16,CCN1CCCC1CNC(=O)Cn1cnc2ccc(S(=O)(=O)N3CCC(C)CC3)cc2c1=O (stereo not given),inactive
17,CCOc1ccccc1Oc1cn[nH]c1-c1ccc(OC)cc1O,inactive
18,CC(=O)OC(C)C[N+](C)(C)C (stereo not given),570 nM (active)
19,CCCn1c(=O)c2[nH]c(-c3ccc(OCC(=O)NCCN)cc3)nc2n(CCC)c1=O,inactive
20,O=C(CSc1nnc(Cc2ccccc2)n1-c1ccccc1)N1CCOCC1,inactive
21,COc1ccc(C2=CC(c3cccc(OC)c3)n3nnnc3N2)cc1 (stereo not given),15 nM (active)
22,CCOc1ccccc1NC(=O)CCc1ccc(C)o1,inactive

row,SMILES,max dye-equivalent concentration
1,CCNc1nc(N)nc(Oc2ccc(OCC)nn2)n1,inactive
2,CCOc1ccccc1N=C1NC(=O)CS1,inactive
3,CCOC(=O)N1CCN(C(=O)c2n[nH]c(=O)c3ccccc23)CC1,inactive
4,CCc1nc(C)cn1S(=O)(=O)c1cc(OC)c(C)cc1C,inactive
5,COCCCn1c2nc3ccccc3nc2c2c(=O)n(Cc3ccc(Cl)cc3)c(C)nc21,380 nM (active)
6,O=S(=O)(N1CCOCC1)N1CCN(c2ccccc2F)CC1,inactive
7,CCOC(=O)N1CCC(O)(c2cc(C)c(C)cc2C)CC1,inactive
8,O=C(Nc1ccc(-c2nnc(-c3ccccc3)o2)cc1)c1ccc(Br)o1,68 nM (active)
9,O=C(c1ccco1)N1CCC[C@@]2(CCN(Cc3nccs3)C2)C1,inactive
10,Cc1ccccc1-c1nnn(CC(=O)c2ccc(S(=O)(=O)N3CCCC3)cc2)n1,inactive
11,COc1ccc(N(CC(=O)NC(C)(C)C)C(=O)c2ccco2)cc1,inactive
12,O=C(Cn1nnc2ccccc2c1=O)Nc1cc(C(F)(F)F)ccc1N1CCOCC1,inactive
13,CC1CCCC(NC(=O)CN2CCN(Cc3ccc(Cl)cc3)C2=O)C1C (stereo not given),inactive
14,Fc1ccc(-c2nnc3sc(-c4ccc5c(c4)OCO5)nn23)cc1,36 nM (active)
15,O=C(Nc1c(-c2ccccc2)nc2c(Br)cc(Br)cn12)c1ccco1,inactive
16,COCC(C)NC(=O)c1ccc(Cl)c(Cl)c1 (stereo not given),inactive
17,Clc1cccc(-c2nc3nc4ccccc4nc3n2Cc2ccco2)c1,150 nM (active)
18,COCCn1c(=O)c(-c2cccs2)nc2cnc(N3CCN(C)CC3)nc21,17 nM (active)
19,O=S(=O)(O)CCN1CCOCC1,inactive
20,COC(=O)Cc1cc(=O)n(-c2nc3ccccc3s2)[nH]1,inactive
21,Cc1cc(C)c(C#N)c(SCc2ccccc2C(=O)O)n1,13 nM (active)
22,CCOC(=O)c1cc2cc(C)ccc2[nH]1,inactive

row,SMILES,max dye-equivalent concentration
1,N#Cc1cccc(NC(=O)CCC2CCCC2)c1,inactive
2,Cc1ccn2cc(C(=O)NC3CCN(Cc4ccccc4)CC3)nc2c1,inactive
3,Cc1ccc(C)n1-c1ccncc1,inactive
4,O=c1c2[nH]c3ccc(Cl)cc3c2ncn1Cc1ccccn1,inactive
5,O=S(=O)(c1ccccc1)N(CC(O)CN1CCCCC1)c1ccccc1 (stereo not given),inactive
6,CCC1SC2=NCCN2C1(O)c1ccc(Cl)cc1 (stereo not given),inactive
7,CC(C)c1ccc(N2CC(C(=O)Nc3nccs3)CC2=O)cc1 (stereo not given),inactive
8,CCCCCC(=O)Nc1ccc2oc(-c3ccncc3)nc2c1,29 nM (active)
9,CC1(c2ccccc2Cl)NC(=O)N(CC(=O)NC(=O)NCc2ccco2)C1=O (stereo not given),inactive
10,O=S1(=O)CCN2C(=N1)SC1=C2CCN(Cc2ccccc2)C1,inactive
11,COCCn1c(-c2ccc(OC)c(OC)c2)nc2ccccc21,inactive
12,COc1ccccc1-c1nc(N2CCN(C)CC2)c2ccccc2n1,inactive
13,COc1ccc(-c2cc3ccc(OCc4nn[nH]n4)cc3oc2=O)cc1,11000 nM (active)
14,CCOC(=O)CSc1nnc(CNC(=O)c2cccs2)n1-c1ccccc1,inactive
15,Cn1c2ccccc2c2c(C(=O)N3CCN(c4ccc(F)cc4)CC3)cn(C3CCCC3)c(=O)c21,13 nM (active)
16,CC1Cc2cc(/C(O)=C3\C(=O)C(=O)N(CCN4CCOCC4)C3c3ccccc3F)ccc2O1 (stereo not given),inactive
17,Cc1nnc(SCC(=O)NCc2cccs2)[nH]c1=O,inactive
18,CC(=O)Nc1cccc(-c2cnc3ccccc3n2)c1,inactive
19,CC(C)C(=O)N1CCN(CCN=CC2=C(O)CC(c3ccco3)CC2=O)CC1 (stereo not given),inactive
20,O=C(c1cnccn1)N1CCC[C@@]2(CCN(Cc3ccncc3)C2)C1,inactive
21,COc1ccccc1CNC(=O)C1CCN(c2nc3ccccc3o2)CC1,inactive
